# Experimental data from PubChem BioAssay (EPA / NIEHS).
# Active and inactive are the calls of the source. Rule for the calls: active = hit-call score of the fitted dose curve at least 0.9, where 1 is the maximum; inactive = score below 0.9.
# Read-out: flavin-containing dimethylaniline monooxygenases 3 (FMO3), FMO3 (gene 2328)
# Assay: LTEA_HepaRG_FMO3: Life Technologies and Expression Analysis (LTEA) Assay for flavin-containing dimethylaniline monooxygenases 3 (FMO3) using HepaRG (AID 2283453);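 for AC50: FMO3 transcript by TaqMan qRT-PCR normalized to ACTB GAPDH and POLR2A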
# Details: mRNA level, 48 h; actives raise or lower the signal
# Experimental: LTEA_HepaRG is a cell based, multiplexed-readout assay that uses HepaRG, a human liver cell line, with measurements taken at 48 hours after chemical dosing on a 96-well plate.LTEA_HepaRG_FMO3 is one of 102 assay component(s) measured in the LTEA HepaRG cell culture assay. It is a marker of NR mediated metabolism.Data from the assay component LTEA_HepaRG_FMO3 was analyzed into 1 endpoint. This assay endpoint, LTEA_HepaRG_FMO3, was analyzed with bidirectional fitting relative to DMSO as the negative control and baseline of activity. Using a type of inducible reporter, measures of mRNA induction for gain or loss-of-signal activity can be used to understand regulation of transcription factor activity. To generalize the intended target to other relatable targets, this assay endpoint is annotated to the oxidoreductase intended target family, where the subfamily is […].
# A total of 1060 chemcials from the ToxCast library were tested in eight-point concentration-response experiments. Cell culture and cytotoxicity assays were conducted at Thermo Fisher Scientific's Custom Services facility (Madison, WI). A single lot of human HepaRG cells (Thermo Fisher Scientific, Frederick, MD) was used for the cell culture experiments. 96-well format collagen type I coated plates of human HepaRG cells were prepared using established methods. Briefly, cryopreserved HepaRG cells were thawed, plated at a density of approximately 100,000 cells/well in HepaRG Thaw, Plate, and General Purpose media (HPRG770, Thermo Fisher Scientific), and incubated for 48 hours. 0.5% DMSO was selected as vehicle control to balance the requisite need of DMSO in HepaRG cultures to maintain differentiation (for example, baseline metabolism, proportions of hepatocytes vs. cholangiocytes), while enabling further hepatic receptor pathway activation (for example, PXR and CAR) in response to chemical exposure. 48 hours after plating, the culture medium was replaced with HepaRG Serum-Free Incudtion Media. Cells were exposed to each test chemical in duplicate and maintained in CO2 incubators for another 48 hours. Chemical plates were thawed to room temperature and 200x concentrations of treatment groups were prepared. 8-point conentration-reponse curves were made with the highest exposure at 100 uM, followed by half-log dilutions, all in 0.5% DMSO. Each test plate contained variouse controls, induction positive controls (1mM phenobarbital), cytotoxicity positive controls ([…] aflatoxin B1), vehicle controls (0.5% DMSO), and total lysis controls (0.5% DMSO). Cell morphology images were taken using an Essen IncuCyte FLR automated microscope, with six 96-well plates imaged in about 24 minutes. Images were captured and exported and JPEG files. Spent culture media was transfered to black-well plates for the LDH assay, and remaining media was sorted at -80 C for later use. Cells were treated with RLT buffer and frozen until shipped for gene expression analysis. Total RNA was isolated from the cell suspension in 75 uL of Buffer RLT (Qiagen, Germantown, MD 20874) by Quintiles/Expression Analysis (Durham, NC) using a custom isolation procedure. Total RNA from each plate well was transferred to a preamplification plate. Fluidigm's 96.96 Dynamic ArrayTM (Fluidigm, Amsterdam, the Netherlands) technology was used for gene expression analyses by quantitative reverse transcription polymerase chain reaction (qRT-PCR, performed by Quintiles/Expression Analysis, Durham, NC)89. Standard TaqManTM Assays (Applied Biosystems/ThermoFisher Scientific, Foster City, CA) were used to assess the expression of 93 genes selected based on their selectivity and sensitivity to important hepatic receptors known to be modulated by environmental chemicals; importance in human hepatocyte functionality; and hepatotoxicity. […]
SMILES,AC50,outcome
COc1cc(C(=O)NC2CCN(C)CC2)ccc1Nc1ncc2c(n1)N(C1CCCC1)CC(F)(F)C(=O)N2C,12.6 µM (active),
Cc1oc2c(NC(=O)c3c(Cl)cccc3Cl)cccc2c1C(C)(C)O,37.2 µM (active),
CC(C)(O)c1ccc(CNC(=O)c2cccnc2Oc2ccc3nonc3c2)cc1,,inactive
CC(C)(C)c1csc(-c2cc3cc(OCc4ccccc4CC(=O)O)ccc3o2)n1,73.5 µM (active),
CCN(Cc1cccc(S(=O)(=O)O)c1)c1ccc(C(=C2C=CC(=[N+](CC)Cc3cccc(S(=O)(=O)O)c3)C=C2)c2ccccc2S(=O)(=O)[O-])cc1,,inactive
NC(=O)c1nc(-c2cccc(-c3cc(F)ccc3OCC(F)(F)C(F)(F)F)c2)n[nH]1,,inactive
c1ccc2n[nH]nc2c1,,inactive
CC1=CC(=O)/C(=C(/C)O)C(=O)O1,,inactive
Cc1ncc(CO)c(CO)c1O,,inactive
CCCCCCCCOC(=O)c1cc(O)c(O)c(O)c1,,inactive
CO[C@H]1/C=C/O[C@@]2(C)Oc3c(C)c(O)c4c(O)c(c(/C=N/N5CCN(C)CC5)c(O)c4c3C2=O)NC(=O)/C(C)=C\C=C\[C@H](C)[C@H](O)[C@@H](C)[C@@H](O)[C@@H](C)[C@H](OC(C)=O)[C@@H]1C,,inactive
CC(C)(c1cc(Br)c(O)c(Br)c1)c1cc(Br)c(O)c(Br)c1,,inactive
CN(C)c1ccc(C(=C2C=CC(=[N+](C)C)C=C2)c2ccc(N(C)C)cc2)cc1,4.03 µM (active),
O=C(O)Cc1cc(I)c(Oc2ccc(O)c(I)c2)c(I)c1,91.2 µM (active),
O=C1c2ccccc2C(=O)N1CCc1noc(-c2ccc(CN3CCCCCC3)s2)n1,,inactive
COc1cccc([C@H](O)C2CCN(CCc3ccc(F)cc3)CC2)c1OC,,inactive
CCCCCc1ccc(N)cc1,,inactive
O=c1ccc2ccccc2o1,,inactive
CC1(C)NC(=O)N(c2ccc([N+](=O)[O-])c(C(F)(F)F)c2)C1=O,76.6 µM (active),
Cc1cn([C@H]2C[C@H](N=[N+]=[N-])[C@@H](CO)O2)c(=O)[nH]c1=O,,inactive

SMILES,AC50,outcome
Clc1cc(Cl)c2c(c1)N=C1CCCCCN1C2,,inactive
CN1C(=O)N(c2ccccc2Br)Cc2cnc(Nc3ccc4c(c3)OCC(CO)O4)nc21 (stereo not given),44.8 µM (active),
O=C(O)Cn1c(=O)n(Cc2ccc(Br)cc2F)c(=O)c2ccc(Cl)cc21,,inactive
CN(C)C(=O)C1(N2CCCCC2)CCN(CC[C@@]2(c3ccc(Cl)c(Cl)c3)CN(C(=O)c3ccccc3)CCO2)CC1,13.7 µM (active),
CCOC(=O)O[C@H](C)OC(=O)c1ccc2c(c1)cc(C(=O)NC1CCN(C(C)C)CC1)n2Cc1cc(-c2ccc(Cl)s2)on1,,inactive
O=C(O)c1ccccc1C(=O)OCc1ccccc1,,inactive
CC(=O)N1CCN(c2ccc(OC[C@H]3CO[C@](Cn4ccnc4)(c4ccc(Cl)cc4Cl)O3)cc2)CC1,11.8 µM (active),
Cc1c2ccccc2c(C)c2c1ccc1ccccc12,34.2 µM (active),
O=CCCCC=O,,inactive
CCN(CC)C(=O)c1cc(S(=O)(=O)Cc2ccccc2)c(N2CCC(c3ccccc3)CC2)cc1N(CC)CCN(C)C,29.4 µM (active),
Cc1ccc2oc(CN(Cc3ccccc3)C(=O)Nc3c(F)cc(F)cc3F)c(-c3ccc(Cl)cc3)c2c1,59.5 µM (active),
Cc1cc(F)ccc1-c1cc(N2CC[C@@H](O)[C@H]2CO)ncc1N(C)C(=O)C(C)(C)c1cc(C(F)(F)F)cc(C(F)(F)F)c1,21.9 µM (active),
CC/C(=C(/CC)c1ccc(O)cc1)c1ccc(O)cc1,92.4 µM (active),
O=C(OCCCCCCOC(=O)c1ccccc1)c1ccccc1,,inactive
C[C@]12CC[C@@H]3c4ccc(O)cc4CC[C@H]3[C@@H]1CC[C@H]2O,,inactive
O=C(Nc1ccc(Cl)cc1)Nc1ccc(Cl)c(Cl)c1,22.9 µM (active),
CN(C[C@@H](CC[N+]12CCC(C3CCCCC3)(CC1)CC2)c1ccc(Cl)c(Cl)c1)C(=O)c1cc(C(F)(F)F)cc(C(F)(F)F)c1,50 µM (active),
O=C(O)c1ccccc1-n1cc(C(=O)O)c(=O)c2cc(Nc3c(F)cc(F)cc3Cl)c(Cl)cc21,,inactive
CC[C@@H]1C[C@H](N(Cc2cc(C(F)(F)F)cc(C(F)(F)F)c2)C(C)=O)c2cc(C(F)(F)F)ccc2N1C(=O)OC(C)C,,inactive
O=c1[nH]sc2ccccc12,,inactive
